Source: PubChem BioAssay
Shown are actives, neighbours in structure and some others; about 27% of the full set was active somewhere.
CYP2C9 inh – human CYP2C9 inhibition; P11712; CYP2C9 Supersomes, luciferin-H conversion, luminescence; 96,000 compounds, 20% hits; inhibition, % at 5 µM;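 active means blocking of liver enzyme CYP2C9 beyond about 50% at 5 µM, limit read from the data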
Cav32 inh – blocks human Cav3.2 T-type calcium channel; O95180; Cav3.2-expressing cells, Fluo-4 calcium fluorescence FDSS; stronger effect = lower value; B-score at 10 µM; 100,000 compounds, 4% hits; AID 449739;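 active means single-dose well whose peak fluorescence ratio is a statistical outlier from its plate by either plate-standardised score or position-corrected B-score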
CYP2C19 act – activators of human cytochrome P450 2C19 | AID 1025 | P33261 | activation factor at 5 µM | 96,000 tested, under 10 active | recombinant CYP2C19, luciferin-H EGE luminescence; stronger effect = higher value; 0 = fully inhibited enzyme, 1 = untreated enzyme;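 active means activation factor of at least 2 at 5 µM in the primary screen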;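 further: 0 = wells with 2.5 mM tranylcypromine and 1 = vehicle-only wells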
PTK2B oligo ant – blocks oligomerization of human Pyk2 in cells. Q14289. Q293 cells, Pyk2 FERM NanoBiT luminescence; stronger effect = lower value. z-score (the deposit names both 25 µM and 10 µM). 99,000 compounds, 0.83% hits. AID 1347419;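 active means Z-score of -3 or lower, scaled per plate to the spread of control and sample wells; inactive means z-score above -3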;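 further: negative z-score means lost luminescence so less FERM oligomerization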
CYP2C9 act – CYP2C9 (human) activation; 96,000 compounds, 1.4% hits; P11712; AID 1024; recombinant CYP2C9, luciferin-H conversion, luminescence; stronger effect = higher value; factor 1 = untreated enzyme, 0 = blocked; activation factor at 5 µM;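 active means activation factor of 2 or more for CYP2C9 at a 5 µM dose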;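 further: 0 = sulfaphenazole-blocked wells and 1 = vehicle-only wells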
CYP2C19 inh – blocks human cytochrome P450 2C19; inhibition, % at 5 µM; AID 778; 96,000 compounds, 21% hits; CYP2C19 Supersomes, luciferin-H EGE luminescence, 30 min;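 active means CYP2C19 inhibition above a set limit at 5 µM in the primary screen, cut at about 50% in these data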;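 further: plate controls were negative control wells for no effect and 2.5 mM tranylcypromine positive control for full effect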
Starred values were filed as active, the others as inactive; . = no result given.

SMILES | CYP2C9 inh | Cav32 inh | CYP2C19 act | PTK2B oligo ant | CYP2C9 act | CYP2C19 inh
Cc1nc(SCc2nc3ccccc3[nH]2)c2oc3ccccc3c2n1 | 91* | -1.9 | 0.7 | -1.6 | 0.1 | 32
CN(c1ccccc1)S(=O)(=O)c1ccc(C(=O)NCC2CCCO2)cc1 (stereo not drawn) | 37 | -0.25 | 0.9 | 0.98 | 0.6 | 8
Cc1cc(C(F)F)n2ncc(C(=O)N3CCc4ccccc4C3)c2n1 | -91 | 0.56 | 0.2 | -0.06 | 1.9 | 84*
CCN(CC)S(=O)(=O)c1cccc(-c2nnc(SCC(=O)c3cc(C)n(C)c3C)o2)c1 | 34 | -0.48 | 0.8 | 0.78 | 0.7 | 20
Cc1cc(C)n2nc(SCC(=O)N(C)Cc3ccccc3)nc2n1 | -22 | 1.1 | 1.1 | 0.39 | 1.2 | -6
CCOc1ccc(N(CC(=O)Nc2ccc(OC)cc2)S(C)(=O)=O)cc1 | 20 | 0.69 | 0.9 | -0.1 | 0.8 | 11
CCCN(CCC)C1=N/C(=C\c2ccco2)C(=O)N1c1ccccc1 | 71* | -4.9* | 0.4 | 1.1 | 0.3 | 64*
CC(=O)NCCC(=O)Nc1cc(F)ccc1C | 3 | -0.88 | 1 | 1.2 | 1 | -2
O=C(c1ccc(F)cc1)C(CN1CCOCC1)c1ccccc1 (stereo not drawn) | 12 | -1.9 | 0.4 | -1.2 | 0.9 | 59*
CCOC(=O)c1ccccc1NS(=O)(=O)c1ccc(OCC)cc1 | 40 | -1.9 | 0.3 | -2.5 | 0.6 | 70*
CC1C(=O)Nc2ccccc2N1C(=O)C1CC1 (stereo not drawn) | -4 | 0.39 | 1 | 0.02 | 1 | -2
CCNC(=O)CC1SC(=Nc2ccc(C)cc2)N(CC)C1=O (stereo not drawn) | 27 | 0.73 | 0.5 | -0.41 | 0.7 | 53*
COC(=O)c1ccccc1NC(=O)Cn1cc2c(n1)CCC(C)C2 (stereo not drawn) | 61* | -4.1 | 0.9 | . | 0.4 | 13
C#CCn1cnc2c(cnn2-c2ccc(C)c(C)c2)c1=O | 27 | 0.4 | 0.4 | 0.24 | 0.7 | 64*
CCOC(=O)N1CCC(NC(=O)c2ccc3c(=O)n4c(nc3c2)CCCC4)CC1 | 29 | 0.4 | 1 | 0.75 | 0.7 | 2
Cn1c(Sc2ccc(Br)cc2)c(C=O)c2ccccc21 | 50 | 0.13 | 0.7 | -0.7 | 0.5 | 27
O=C(CSc1nnnn1-c1cccc2ccccc12)Nc1ccc(N2CCOCC2)c(Cl)c1 | -88 | -2 | 1.1 | -3.3* | 1.9 | -5
CCOC(=O)N1CCN(C(=O)COc2ccc(S(=O)(=O)Nc3ccc(OCC)cc3)cc2)CC1 | 51* | -0.038 | 0.8 | 0.71 | 0.5 | 22
CCc1nnc(NC(=O)CSc2ccc(-c3nc4ccccc4[nH]3)cn2)s1 | 51* | -2.2 | 0.8 | -0.82 | 0.5 | 23
C/C(=N\NC(=O)c1csc(C)c1C)c1ccc(Cl)s1 | -10 | -0.034 | 1 | 0.03 | 1.1 | 4
O=C(CSc1nnc(-c2ccccc2)n1Cc1ccccc1)N1CCCC1 | -6 | 0.98 | 1.1 | -1.2 | 1.1 | -5
Cc1nn(C)c(C(=O)Nc2ccn(Cc3c(F)c(F)cc(F)c3F)n2)c1[N+](=O)[O-] | 49 | . | 0.5 | 0.2 | 0.5 | 46
CC(NS(=O)(=O)c1ccccc1)C(=O)NCc1ccco1 (stereo not drawn) | 3 | 0.06 | 0.6 | 0.46 | 1 | 44
NC(=O)c1ccccc1N | . | 0.72 | . | . | . | .
O=C(Cn1cnc2ccccc2c1=O)NCCC(=O)N1CCN(c2ccccc2)CC1 | 31 | 0.57 | 1 | 1.3 | 0.7 | -3
SMILES | CYP2C9 inh | Cav32 inh | CYP2C19 act | PTK2B oligo ant | CYP2C9 act | CYP2C19 inh
COc1cc(OC)c(C#N)c(S(=O)Cc2ccccc2)c1 (stereo not drawn) | -129 | 0.86 | 0 | -0.54 | 2.3* | 99*
O=C1c2cnccc2CN1Cc1ccccc1 | -10 | -0.088 | 1 | 0.63 | 1.1 | -4
N#CC(C(=O)C12CC3CC(CC(C3)C1)C2)c1nc2ccccc2[nH]1 (stereo not drawn) | 62* | 0.18 | 0.7 | -2.7 | 0.4 | 33
C/C(Cl)=C\Cn1c(Nc2ccc(C)cc2)nc2c1c(=O)n(C)c(=O)n2C | 7 | -0.0089 | 1 | -0.1 | 0.9 | 4
N/C(=N\OC(=O)C1CCCCC1)c1ccccn1 | 20 | 0.64 | 0.8 | -0.42 | 0.8 | 18
Cc1ccc2[nH]c(=O)c(CN(CC3CCCO3)S(=O)(=O)c3cccc4nsnc34)cc2c1 (stereo not drawn) | 91* | -0.39 | 0.2 | -1 | 0.1 | 79*
CCOC(=O)C1=C(C)NC(=O)NC1c1ccc(Br)s1 (stereo not drawn) | 37 | -0.21 | 0.2 | -0.57 | 0.6 | 78*
COc1ccc(OC)c(C2NC(=O)NC(C)=C2C(=O)Nc2ccc(C)cc2C)c1 (stereo not drawn) | 24 | 0.8 | 0.6 | 0.42 | 0.8 | 44
C=CCNC(=O)c1onc(CSc2ccc(F)cc2)c1C(=O)O | 22 | 0.49 | 0.9 | . | 0.8 | 13
CC(=Nc1ccccc1)Nc1ccccc1 | -9 | 0.77 | 0.2 | -0.79 | 1.1 | 79*
Cc1ccc(S(=O)(=O)Cn2nnnc2C(C(C)C)N2CCc3ccccc3C2)cc1 (stereo not drawn) | 25 | -1.7 | 0.7 | -0.43 | 0.7 | 32
O=S(=O)(Nc1ccc2c(c1)OCCO2)c1cnc[nH]1 | 78* | -0.17 | 0.9 | -0.51 | 0.2 | 12
Cc1ccc(N(C(C)C(=O)Nc2ccc(S(=O)(=O)N3CCOCC3)cc2)S(C)(=O)=O)cc1C (stereo not drawn) | 89* | -2.6 | 0.6 | 2 | 0.1 | 36
O=C(CSc1nnc(Cc2cccs2)n1-c1ccccc1)NCc1ccc2c(c1)OCO2 | 59* | -4.7* | 0.8 | 0.67 | 0.4 | 20
O=C(CSc1ncnc2c1oc1ccccc12)OCc1ccccc1 | 12 | -0.84 | 0.9 | 1.4 | 0.9 | 6
COc1nc(Nc2ccc(C(C)=O)cc2)nc(OC)n1 | 51* | 0.34 | 0.5 | 0.95 | 0.5 | 51*
COc1ccc(OC)c(NC(=O)Nc2cccc(Cn3cccn3)c2)c1 | 83* | -1.3 | 0.3 | -1.2 | 0.2 | 74*
COc1ccc(Oc2nc(SC)nc3ccccc23)cc1 | -6 | -0.014 | 1 | -0.41 | 1.1 | 1
N#C/C(=C\Nc1ccc2c(c1)OCCO2)c1nc2ccccc2[nH]1 | 0 | -0.035 | 0.8 | -1.9 | 1 | 24
O=C(CN1CCOCC1)OCCCC1CCCCC1 | 8 | -0.036 | 0.3 | 0.54 | 0.9 | 73*
CC(=O)Nc1ccc(S(=O)(=O)N2CCN=C2C)cc1 | -8 | -0.67 | 1 | 0 | 1.1 | 0
COC(=O)c1sc(NC(=O)CSc2nnnn2-c2ccc(C)cc2C)nc1C | 2 | -0.68 | 0.5 | 0.87 | 1 | 48
O=C(NNS(=O)(=O)c1ccc(Cl)cc1)c1cnn(-c2ccccc2)c1-n1cccc1 | 64* | -2.6 | 0.8 | 0.03 | 0.4 | 23
CC(C)(C)C1CCC2(CC1)Nc1cccc3cccc(c13)N2 | 80* | -2.4 | 0 | -0.64 | 0.2 | 96*
